In PubChem BioAssay (EPA / NIEHS):
“And” between values parts separate entries of the source, which are not always exact repeats. Identical values can stand only once. More than one record can exist for a structure, and the calls need not agree. The source made the active and inactive calls. Rule for the calls: active = hit-call score of the fitted dose curve at least 0.9, where 1 is the maximum; inactive = score below 0.9.

What was measured:
[1] = APR_HepG2_NuclearSize_72hr: Apredica 72-hour HepG2 Assay for Nuclear Size (AID 2282925); details: high-content imaging, actives raise or lower the signal
Summary of the method: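 Read-out: nuclear diameter from Hoechst 33342 images (ArrayScan, 20x, six fields/well), via cell-cycle image analysis. HepG2 were dosed 0.39–200 uM for 72 hr in 0.5% DMSO. Bidirectional fit relative to DMSO.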

[2] = ATG_CRE_CIS: Attagene CIS-FACTORIAL HepG2 Assay for human cAMP Responsive Element (CRE) binding protein 3 (AID 2282926); details: HepG2 CRE cis-reporter, Attagene multiplexed mRNA; actives raise or lower the signal
Summary of the method: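 Cells carrying cis-regulated reporter constructs respond through their own endogenous factors. After 24 h treatment, RNA is reverse-transcribed, amplified, labelled and sized by capillary electrophoresis; up- and down-regulation are both scored against vehicle.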

[3] = target: CCAAT/enhancer-binding protein beta (Homo sapiens) (UniProt P17676); experiment: ATG_C_EBP_CIS: Attagene CIS-FACTORIAL HepG2 Assay for human CCAAT/Enhancer Binding Protein (C/EBP) beta (AID 2282927); details: HepG2 Attagene cis-factorial transcription factor reporter; actives raise or lower the signal
Chain of CCAAT/enhancer-binding protein beta (Homo sapiens) (P17676 whole entry, looked up): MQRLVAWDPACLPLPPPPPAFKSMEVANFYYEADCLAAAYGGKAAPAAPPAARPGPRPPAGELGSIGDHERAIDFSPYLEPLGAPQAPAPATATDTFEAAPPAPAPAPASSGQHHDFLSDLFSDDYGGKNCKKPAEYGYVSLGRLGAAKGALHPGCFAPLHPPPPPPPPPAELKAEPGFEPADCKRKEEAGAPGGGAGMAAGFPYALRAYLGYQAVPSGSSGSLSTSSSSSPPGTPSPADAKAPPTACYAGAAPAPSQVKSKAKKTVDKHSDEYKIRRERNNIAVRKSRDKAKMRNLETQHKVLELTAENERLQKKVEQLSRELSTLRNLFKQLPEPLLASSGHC
Summary of the method: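 HepG2, transient MRTU transfection, 24 h treatment. RT-PCR plus CE fluorescence; DMSO negative control, bidirectional fit.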

[4] = ATG_CMV_CIS: Attagene CIS-FACTORIAL HepG2 Assay for human CMV (Internal Marker) (AID 2282928); details: HepG2 CMV promoter reporter, transcription factor profiling; actives raise or lower the signal;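 note: endpoint acts as a background internal control marker rather than a target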
Summary of the method: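 24 h chemical treatment, HepG2 with transient multi-reporter transfection; RNA → oligo(dT) RT → PCR → 6-FAM extension → HpaI digest → CE fluorescence. Bidirectional fit, DMSO negative control.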

[5] = ATG_DR4_LXR_CIS: Attagene CIS-FACTORIAL HepG2 Assay for human Liver X Receptor (LXR), DR4 submotif (AID 2282929); details: HepG2 Attagene DR4 cis-reporter, mRNA transcription; actives raise or lower the signal
Summary of the method: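 Transiently transfected HepG2 liver cells; cis-regulated reporters; 24 h dosing. RT-PCR plus CE read-out of reporter mRNA. DMSO baseline, bidirectional curve fitting.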

[6] = target: Aryl hydrocarbon receptor (Homo sapiens) (UniProt P35869); experiment: ATG_Ahr_CIS: Attagene CIS-FACTORIAL HepG2 Assay for human Aryl Hydrocarbon Receptor (Ahr) (AID 2282930); details: HepG2 AhR cis-factorial reporter transcription; actives raise or lower the signal
Chain of Aryl hydrocarbon receptor (Homo sapiens) (P35869 whole entry, looked up): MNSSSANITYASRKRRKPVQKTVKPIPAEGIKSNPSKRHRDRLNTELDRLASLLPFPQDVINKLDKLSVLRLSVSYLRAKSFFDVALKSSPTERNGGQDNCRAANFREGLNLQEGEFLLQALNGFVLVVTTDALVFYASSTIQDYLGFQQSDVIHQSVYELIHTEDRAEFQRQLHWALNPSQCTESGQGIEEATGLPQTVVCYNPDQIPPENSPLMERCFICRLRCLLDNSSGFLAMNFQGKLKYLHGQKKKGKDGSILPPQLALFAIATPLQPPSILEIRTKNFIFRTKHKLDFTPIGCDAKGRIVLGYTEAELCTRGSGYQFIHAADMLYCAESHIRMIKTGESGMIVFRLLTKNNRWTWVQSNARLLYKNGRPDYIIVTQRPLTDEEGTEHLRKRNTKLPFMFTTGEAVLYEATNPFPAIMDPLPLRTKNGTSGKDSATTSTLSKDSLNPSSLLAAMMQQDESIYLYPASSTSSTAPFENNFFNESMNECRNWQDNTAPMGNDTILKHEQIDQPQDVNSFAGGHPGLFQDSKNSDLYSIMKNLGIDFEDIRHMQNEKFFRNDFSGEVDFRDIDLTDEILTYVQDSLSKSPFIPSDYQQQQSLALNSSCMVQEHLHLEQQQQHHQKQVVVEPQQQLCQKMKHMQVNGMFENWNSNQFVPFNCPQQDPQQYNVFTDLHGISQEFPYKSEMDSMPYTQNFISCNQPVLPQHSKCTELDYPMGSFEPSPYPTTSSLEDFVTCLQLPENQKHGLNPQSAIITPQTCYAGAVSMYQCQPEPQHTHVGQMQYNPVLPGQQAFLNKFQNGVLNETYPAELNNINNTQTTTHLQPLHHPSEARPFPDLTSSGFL
Summary of the method: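 Endogenous factor activity is tracked through cis-promoter reporter units transfected into HepG2 cells. Transcript levels at 24 h are read by fluorescent RT-PCR and capillary electrophoresis, with activity in either direction scored relative to DMSO.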

[7] = ATG_AP_1_CIS: Attagene CIS-FACTORIAL HepG2 Assay for human Activator Protein 1 (AP-1) (AID 2282931); details: HepG2 Attagene cis-factorial AP-1 reporter mRNA; actives raise or lower the signal
Summary of the method: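 We transfected HepG2 cells transiently with a set of cis-regulated reporter transcription units, dosed them for 24 h, and quantified reporter mRNA via RT-PCR and capillary electrophoresis, scoring gain or loss of signal relative to DMSO.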

[8] = ATG_AP_2_CIS: Attagene CIS-FACTORIAL HepG2 Assay for human Activator Protein 2 (AP-2) (AID 2282932); details: HepG2 AP-2 cis-reporter, Attagene transcription factor profiling; actives raise or lower the signal
Summary of the method: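 Read-out: fluorescent reporter mRNA via RT-PCR and capillary electrophoresis, 24 h post-dose in transiently transfected HepG2. Endogenous factors drive cis-promoter reporters; gain or loss of signal fitted bidirectionally against DMSO.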

[9] = ATG_BRE_CIS: Attagene CIS-FACTORIAL HepG2 Assay for human Bone Morphogenetic Protein (BMP) Response Element (BRE) (AID 2282933); details: HepG2 BMP response element reporter, Attagene transcription factor profiling; actives raise or lower the signal
Summary of the method: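 Multiplexed cis-reporter assay, HepG2, 24 h exposure. mRNA from reporter units quantified via RT-PCR/CE; DMSO baseline; bidirectional curve fit.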

[10] = target: Retinoic acid receptor alpha (Homo sapiens) (UniProt P10276); experiment: ATG_DR5_RAR_CIS: Attagene CIS-FACTORIAL HepG2 Assay for human Retinoic Acid Receptor Alpha (RARE), DR5 submotif (AID 2282934); details: HepG2 Attagene cis-factorial RARE DR5 reporter, mRNA; actives raise or lower the signal
Chain of Retinoic acid receptor alpha (Homo sapiens) (P10276 whole entry, looked up): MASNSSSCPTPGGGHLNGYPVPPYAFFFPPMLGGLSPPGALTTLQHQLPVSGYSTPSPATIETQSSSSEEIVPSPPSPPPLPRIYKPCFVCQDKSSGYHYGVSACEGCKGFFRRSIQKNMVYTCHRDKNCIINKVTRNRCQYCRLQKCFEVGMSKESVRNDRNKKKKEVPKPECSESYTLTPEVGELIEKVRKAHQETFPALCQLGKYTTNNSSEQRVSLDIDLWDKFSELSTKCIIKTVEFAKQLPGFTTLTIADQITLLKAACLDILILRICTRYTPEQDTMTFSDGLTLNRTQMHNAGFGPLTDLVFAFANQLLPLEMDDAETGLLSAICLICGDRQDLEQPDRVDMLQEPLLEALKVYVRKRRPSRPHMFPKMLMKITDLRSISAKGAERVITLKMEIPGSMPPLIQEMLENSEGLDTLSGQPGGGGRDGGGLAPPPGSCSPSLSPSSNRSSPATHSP
Summary of the method: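 After 24 h of chemical exposure, transiently transfected HepG2 cells were lysed for total RNA; the DR5-regulated reporter transcript was quantified via RT-PCR and capillary electrophoresis, with activity fitted bidirectionally against DMSO.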

[11] = target: Transcription factor E2F1 (Homo sapiens) (UniProt Q01094); experiment: ATG_E2F_CIS: Attagene CIS-FACTORIAL HepG2 Assay for human E2F Transcription Factor 1 (AID 2282935); details: HepG2 Attagene cis-reporter, E2F reporter RNA transcripts; actives raise or lower the signal
Chain of Transcription factor E2F1 (Homo sapiens) (Q01094 whole entry, looked up): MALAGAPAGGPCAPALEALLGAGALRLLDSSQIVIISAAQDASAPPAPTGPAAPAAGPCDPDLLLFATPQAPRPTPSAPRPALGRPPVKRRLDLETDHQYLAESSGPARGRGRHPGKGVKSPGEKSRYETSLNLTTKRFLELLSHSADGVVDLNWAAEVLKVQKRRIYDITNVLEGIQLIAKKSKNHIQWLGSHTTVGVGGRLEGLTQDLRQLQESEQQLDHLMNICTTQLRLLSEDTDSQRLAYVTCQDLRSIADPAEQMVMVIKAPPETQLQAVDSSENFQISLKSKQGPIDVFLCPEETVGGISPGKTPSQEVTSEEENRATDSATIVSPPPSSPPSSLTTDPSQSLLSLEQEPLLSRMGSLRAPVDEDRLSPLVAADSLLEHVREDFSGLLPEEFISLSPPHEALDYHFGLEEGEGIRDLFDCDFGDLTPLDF
Summary of the method: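 Transient MRTU transfection of HepG2; 24 h compound exposure; RNA → oligo(dT) RT → PCR → FAM label → HpaI cut → CE fluorescence. Gain/loss of signal fit against DMSO.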

[12] = ATG_E_Box_CIS: Attagene CIS-FACTORIAL HepG2 Assay for human Enhancer Box (E-box) (AID 2282936); details: HepG2 E-box cis-reporter transcription, actives raise or lower the signal
Summary of the method: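 Transiently transfected HepG2, endogenous TF-driven reporters, 24 h dosing. Readout: RT-PCR plus capillary electrophoresis of fluorescent reporter fragments. Gain or loss of signal fitted bidirectionally against DMSO baseline.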

[13] = ATG_M_61_CIS: Attagene CIS-FACTORIAL HepG2 Assay for M61 Transcription Factor (Internal Marker) (AID 2282937); details: HepG2 Attagene CIS-FACTORIAL M61 internal marker reporter; actives raise or lower the signal
Summary of the method: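 Multiplexed reporter mRNA assay, HepG2 human hepatoma cells, 24 h treatment. Signal: FAM-labelled, HpaI-digested RT-PCR fragments by CE. Fit: bidirectional, baseline DMSO.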

[14] = ATG_EGR_CIS: Attagene CIS-FACTORIAL HepG2 Assay for human Early Growth Response 1 (EGR1) (AID 2282938); details: HepG2 Attagene CIS-FACTORIAL EGR reporter mRNA; actives raise or lower the signal
Summary of the method: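 Multiplexed cis-reporter system in human hepatoma HepG2 cells, transiently transfected. Cells are dosed for 24 h; reporter transcripts are amplified, fluorescently tagged and sized by capillary electrophoresis, with DMSO as negative control.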

[15] = ATG_M_19_CIS: Attagene CIS-FACTORIAL HepG2 Assay for M19 Transcription Factor (Internal Marker) (AID 2282939); details: HepG2 Attagene CIS-FACTORIAL M19 internal marker reporter; actives raise or lower the signal
Summary of the method: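 Signals come from fluorescence of labelled reporter-specific PCR fragments resolved by capillary electrophoresis, following 24 h treatment of HepG2 cells transfected with cis-promoter reporter units; activity was fitted in both directions relative to DMSO.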

[16] = ATG_ERE_CIS: Attagene CIS-FACTORIAL HepG2 Assay for Estrogen Response Element (ERE) (AID 2282940); details: HepG2 ERE cis-reporter, Attagene RNA transcript; actives raise or lower the signal
Summary of the method: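 Fluorescence of capillary-separated, FAM-labelled reporter cDNA fragments indicates reporter mRNA levels in HepG2 cells exposed to chemicals for 24 h. Transient transfection with cis-regulated units; data fitted in both directions against DMSO.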

[17] = ATG_Ets_CIS: Attagene CIS-FACTORIAL HepG2 Assay for human Erythroblast Transformation Specific (ETS) (AID 2282941); details: HepG2 ETS cis-reporter transcription, actives raise or lower the signal
Summary of the method: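 Cis-regulated reporter mRNA induction in HepG2 (transient transfection), 24 h exposure, RT-PCR plus capillary electrophoresis detection; DMSO serves as negative control and baseline.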

[18] = target: Hepatocyte nuclear factor 3-beta (Homo sapiens) (UniProt Q9Y261); experiment: ATG_FoxA2_CIS: Attagene CIS-FACTORIAL HepG2 Assay for human Forkhead box A2 (FOXA2) (AID 2282942); details: HepG2 cis-reporter transcription factor activity, 24 h; actives raise or lower the signal
Chain of Hepatocyte nuclear factor 3-beta (Homo sapiens) (Q9Y261 whole entry, looked up): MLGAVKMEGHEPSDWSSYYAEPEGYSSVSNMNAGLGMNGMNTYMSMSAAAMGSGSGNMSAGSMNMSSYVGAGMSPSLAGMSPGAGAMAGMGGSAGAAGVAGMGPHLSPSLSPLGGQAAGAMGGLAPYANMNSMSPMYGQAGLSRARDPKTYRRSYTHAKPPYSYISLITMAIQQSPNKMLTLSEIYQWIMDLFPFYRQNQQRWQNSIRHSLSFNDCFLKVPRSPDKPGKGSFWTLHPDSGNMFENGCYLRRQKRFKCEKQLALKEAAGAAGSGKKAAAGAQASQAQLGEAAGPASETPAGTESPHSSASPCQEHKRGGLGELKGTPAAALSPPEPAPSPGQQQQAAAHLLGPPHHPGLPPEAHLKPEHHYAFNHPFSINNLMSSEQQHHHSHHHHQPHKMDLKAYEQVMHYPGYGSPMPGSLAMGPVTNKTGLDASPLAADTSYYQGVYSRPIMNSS
Summary of the method: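 Multiplexed cis-element reporter assay in transiently transfected HepG2. Twenty-four hours post-dosing, RNA was reverse-transcribed, amplified, FAM-labelled, HpaI-digested and separated by CE. Activity gain or loss relative to DMSO.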

[19] = ATG_FoxO_CIS: Attagene CIS-FACTORIAL HepG2 Assay for human Forkhead box O (FoxO) (AID 2282943); details: HepG2 Attagene cis-reporter, FoxO element, mRNA; actives raise or lower the signal
Summary of the method: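 Transfected HepG2 reporter cells exposed to test chemical for 24 h; reporter RNA measured by reverse transcription, PCR and fluorescent capillary electrophoresis; curves fitted for increases and decreases against DMSO.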

[20] = ATG_GATA_CIS: Attagene CIS-FACTORIAL HepG2 Assay for human GATA Binding Protein (AID 2282944); details: HepG2 GATA cis-element reporter, Attagene multiplex mRNA; actives raise or lower the signal
Summary of the method: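 After transfecting HepG2 cells with multiple cis-regulated reporter units, chemicals are dosed for 24 h; isolated RNA undergoes RT-PCR and fluorescent labeling before capillary electrophoresis, with activity expressed against DMSO.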

Measured: AC50

NC(=O)N(O)[C@@H]1C=C[C@H](Oc2cccc(Oc3ccc(F)cc3)c2)C1
active: [2] 22.6 µM | [4] 7.56 µM | [14] 33 µM
inactive: all other assays above

OCCC(F)(F)C(F)(F)C(F)(F)C(F)(F)C(F)(F)C(F)(F)F
active: [2] 154 µM | [3] 146 µM | [4] 145 µM | [5] 182 µM | [7] 77.3 µM | [11] 136 µM | [16] 33.9 µM and 9.4 µM | [20] 125 µM
inactive: [1] | [2] | [3] | [4] | [5] | [6] | [7] | [8] | [9] | [10] | [11] | [12] | [14] | [15] | [17] | [18] | [19] | [20]

Cc1oc(-c2ccccc2)nc1CCOc1ccc(C[C@H](Nc2ccccc2C(=O)c2ccccc2)C(=O)O)cc1
active: [9] 11 µM | [14] 17.1 µM | [16] 0.523 nM
inactive: all other assays above

COc1ccc([N+](=O)[O-])cc1N
inactive: all assays above

CC(C)(C)c1cc(C(C)(C)C)c(O)c(C(C)(C)C)c1
active: [4] 74.9 µM | [7] 76.4 µM and 27 µM
inactive: [1] | [2] | [3] | [4] | [5] | [6] | [8] | [9] | [11] | [12] | [14] | [15] | [16] | [17] | [18] | [19] | [20]
